Laboratory results: the supplement of paper PMC6555819

Key:
Test in all cases: PBM binding z-score (relative to random genomic background probes); higher = stronger binding; sequences stand for … in GC…GCGATTGACAGCGTAGAATGAAGG
[1] = tested on: FXR:RXRa (NR concentration 270 nM, RXRa partner concentration 90 nM)
Method in brief: (§1)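 For binding z-scores, the reference was random background probes on custom Agilent 4×180K protein-binding microarrays. These arrays were incubated 1 h with ligand-free nuclear receptor dimers in PBS pH 7.4, 2% milk, 0.02% Triton X-100, 1 mM DTT, 0.2 mg/mL BSA and 0.4 mg/ml salmon testes DNA. Fluorescence was scanned after antibody detection of each partner (one per run) and regression-normalized.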

[2] = tested on: LXRa:RXRa (NR concentration 270 nM, RXRa partner concentration 90 nM)
Method in brief: as §1

[3] = tested on: LXRa homodimer (NR concentration 270 nM)
Method in brief: as §1

[4] = tested on: LXRb homodimer (NR concentration 270 nM)
Method in brief: as §1

[5] = tested on: PPARa:RXRa (NR concentration 270 nM, RXRa partner concentration 90 nM)
Method in brief: as §1

[6] = tested on: PPARg:RXRa (NR concentration 180 nM, RXRa partner concentration 90 nM)
Method in brief: as §1

[7] = tested on: PPARg:RXRa 270nM:90nM, anti-RXR (NR concentration 270 nM, RXRa partner concentration 90 nM)
Method in brief: as §1

[8] = tested on: PPARg:RXRa 30nM:10nM, anti-RXR (NR concentration 30 nM, RXRa partner concentration 10 nM)
Method in brief: as §1

[9] = tested on: PPARg:RXRa 90nM:30nM, anti-RXR (NR concentration 90 nM, RXRa partner concentration 30 nM)
Method in brief: as §1

[10] = tested on: PPARg:RXRa DBDmut IVT, anti-RXR (DBD mutation: RXRa K156A/R161A, NR concentration 270 nM, RXRa partner concentration 90 nM)
Method in brief: as §1

[11] = tested on: PPARg:RXRa IVT, anti-PPARg (NR concentration 270 nM, RXRa partner concentration 90 nM)
Method in brief: as §1

[12] = tested on: PPARg DBDmut:RXRa IVT, anti-PPARg (DBD mutation: PPARg1 K132A/R137A, NR concentration 270 nM, RXRa partner concentration 90 nM)
Method in brief: as §1

[13] = tested on: PPARg DBDmut IVT, anti-PPARg (DBD mutation: PPARg1 K132A/R137A, NR concentration 270 nM)
Method in brief: as §1

[14] = tested on: PPARg homodimer (NR concentration 180 nM)
Method in brief: as §1

[15] = tested on: PXR:RXRa (NR concentration 270 nM, RXRa partner concentration 90 nM)
Method in brief: as §1

[16] = tested on: PXR homodimer (NR concentration 270 nM)
Method in brief: as §1

[17] = tested on: RARa:RXR (NR concentration 270 nM, RXRa partner concentration 90 nM)
Method in brief: as §1

[18] = tested on: RARa homodimer (NR concentration 270 nM)
Method in brief: as §1

[19] = tested on: RARb:RXRa (NR concentration 270 nM, RXRa partner concentration 90 nM)
Method in brief: as §1

Sequence | PBM binding z-score [1] | PBM binding z-score [2] | PBM binding z-score [3] | PBM binding z-score [4] | PBM binding z-score [5] | PBM binding z-score [6] | PBM binding z-score [7] | PBM binding z-score [8] | PBM binding z-score [9] | PBM binding z-score [10] | PBM binding z-score [11] | PBM binding z-score [12] | PBM binding z-score [13] | PBM binding z-score [14] | PBM binding z-score [15] | PBM binding z-score [16] | PBM binding z-score [17] | PBM binding z-score [18] | PBM binding z-score [19]
CCTACTGGGCAAAAAAGGTCATTGATGCCGATAA | 3.26 | 4.69 | 3.15 | -0.0939 | 4.85 | 1.45 | 2.78 | 0.775 | 1.99 | 0.468 | 1.62 | -0.0172 | -0.686 | 2.27 | 4.27 | 1.28 | 4.86 | 0.909 | 3.81
CAAAATAGGTCAAGAGGTCAAAGTCCGCTTCCCG | 7.64 | 6.57 | 6.23 | 2.46 | 6.57 | 9.42 | 8.19 | 6.55 | 8.11 | 7.42 | 7.83 | 2.31 | 1.62 | 5.84 | 6.31 | 2.24 | 7.5 | 2.71 | 5.7
ACTTACGGGTCAACGACGTTATAGCACGCGTATA | 6.03 | 3.91 | 0.144 | 0.83 | 5.66 | 5.3 | 5.09 | 1.83 | 3.59 | 3.06 | 3.74 | 1.35 | 0.774 | 1.67 | 3.19 | -0.178 | – | 0.684 | 4.07
CCTTACGGGTCACTGACAGCTTATAGCATTTGGA | 5.14 | 3.38 | 0.0209 | -0.0269 | 4.99 | 4.12 | 4.15 | 1.74 | 3.11 | 3.83 | 3.59 | 0.471 | 0.264 | 2.05 | 2.79 | -0.111 | 3.44 | 1.14 | 3.84
CGTCAAAGTTCAAGGTAAAGTAACAGAAAGCAGC | 5.75 | 5.37 | 2.35 | 0.837 | 4.4 | 4.51 | 5.07 | 2.5 | 3.89 | 0.433 | 1.82 | 0.69 | 0.346 | 2.5 | 3.99 | 2.2 | 3.47 | 1.3 | 4.95
AGAATGGGGTTATTAAGATCAGGGAATTGCGGTC | 3.03 | 2.77 | 0.597 | 2.14 | 4.48 | 3.31 | 3.5 | 1.26 | 2.65 | 3.63 | 3.26 | 1.44 | 1.55 | 2.23 | 2.44 | 1.82 | 2.78 | 1.71 | 1.77
GCTGCTAGGTCAGGTTGGTCAGCTAACGGGTACG | 1.01 | 0.656 | -0.0662 | -0.325 | 1.52 | 0.389 | 0.622 | -0.261 | 0.176 | 2.95 | 2.05 | -0.747 | -0.959 | 0.974 | 0.333 | -0.532 | 0.458 | -0.285 | 3.33
CCTAGATGGTCAGGAGGTCACACACCGGATATGA | 3.84 | 3.42 | 2 | 0.565 | 4.14 | 3.01 | 3.58 | 1.24 | 2.41 | 1.16 | 2.88 | 0.417 | 0.0962 | 3.94 | 4.14 | 1.76 | 4.94 | 2.24 | 3.54
TCTAGTTGGTCACGGGGGTCACACACGACGGGTA | 5.12 | 4.95 | 2.06 | 9.37 | 5.15 | 5.57 | 6.09 | 4.82 | 5.65 | 3.49 | 5.43 | 6.78 | 6.87 | 4.67 | 5.72 | 2.32 | 6.59 | 2 | 4.07
